# Source: PubChem BioAssay (National Center for Advancing Translational Sciences (NCATS))
# RORgamma inh: qHTS for inhibitors of ROR gamma transcriptional activity; Drosophila S2 Gal4-RORgamma UAS-luciferase reporter, 20 h; 310,000 tested, 5.4% active; Nuclear receptor ROR-gamma (Mus musculus), P51450; AID 2551, 2010; Potency, µM (highest dose often 53.6 µM), for inactives: at the top dose activity change, negative = inhibition, most hits filed as inhibitors; further: potency means the concentration at half of the fitted maximal effect; nearly all actives have a fitted effect of over 60% in size
# Target sequence (P51450 whole entry, looked up, the tested form may be a part): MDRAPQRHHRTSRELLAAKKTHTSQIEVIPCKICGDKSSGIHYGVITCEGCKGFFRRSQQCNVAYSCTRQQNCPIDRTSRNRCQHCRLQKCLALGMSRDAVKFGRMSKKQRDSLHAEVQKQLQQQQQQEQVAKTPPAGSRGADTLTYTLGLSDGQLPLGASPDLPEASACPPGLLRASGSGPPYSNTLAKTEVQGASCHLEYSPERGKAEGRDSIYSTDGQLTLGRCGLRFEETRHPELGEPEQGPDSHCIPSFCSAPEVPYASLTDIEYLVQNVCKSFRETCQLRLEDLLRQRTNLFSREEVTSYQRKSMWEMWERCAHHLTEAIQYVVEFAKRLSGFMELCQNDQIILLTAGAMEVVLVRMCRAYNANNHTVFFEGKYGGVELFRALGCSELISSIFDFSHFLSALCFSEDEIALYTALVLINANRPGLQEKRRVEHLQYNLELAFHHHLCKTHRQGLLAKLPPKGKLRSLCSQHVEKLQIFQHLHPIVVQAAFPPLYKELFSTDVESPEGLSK
#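 A Gal4/UAS one-hybrid system in insect cells: metallothionein-promoter Gal4–ROR gamma fusion plus Photinus luciferase reporter. Copper sulfate 700 uM final, 20 hr ambient incubation, luminescent detection after 10 min with reagent.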
# TSHR antagonist: Antagonists of the Thyroid Stimulating Hormone Receptor: HTS campaign; Thyrotropin receptor (Homo sapiens), P16473; TSHR-expressing cells, TSH-stimulated cAMP HTRF, 2 h; stronger effect = lower value; activity change, negative = inhibition, % at 11.5 µM; 330,000 tested, 0.2% active;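 active means activity change below a set negative limit, meaning inhibition stronger than a set level, cut at about -70% in these data; inconclusive means activity change between two set negative limits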
#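 Antagonism was scored as loss of TSH-driven cAMP in TSHR cells, stimulated with 4nM TSH (EC80) for 2 hours at 37 deg C and detected by homogeneous HTRF competition immunoassay.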
# FBPA coupling cs: qHTS Assay for Inhibitors of Fructose-1,6-bisphosphate Aldolase from Giardia Lamblia: Coupling assay counterscreen. coupling enzyme system counterscreen, AmpLite Red fluorescence. activity change, negative = inhibition, % at 58.2 µM, hits read low. 290,000 tested, 0.67% active; in the data active means activity change below about -30%
#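 Coupling enzymes only (glyceraldehyde-3-phosphate) + compound, at 57.5 uM final, 10 min RT; add substrate/coupling/AmpLite Red mix, 20 min RT; fluorescence ex 525/em 598 nm. Actives flag coupling-system interference.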
# ELG1 repair inh: qHTS screen for small molecules that inhibit ELG1-dependent DNA repair in human embryonic kidney (HEK293T) cells expressing luciferase-tagged ELG1; HEK293T ELG1-luciferase reporter, luminescence, 16 h; DNA damage induced by 5-fluorouridine; Potency, µM (series often up to 46.1 µM), for the others: at the top dose activity change, negative = inhibition, most hits filed as inhibitors; 330,000 tested, 2.3% active; AID 504467, 2011; further: potency means the concentration at half of the fitted maximal effect; nearly all actives have a fitted effect of over 55% in size
#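 Step one: seed 2,000 cells per well. Step two: pin-transfer compound or DMSO alongside 5-fluorouridine. Step three: incubate 16 hr, 37 °C, 5% CO2. Step four: add ONE-Glo, wait 30 min, read luminescence.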
# VP16 counter: VP16 counterscreen qHTS for inhibitors of ROR gamma transcriptional activity | Drosophila S2 Gal4-VP16 UAS-luciferase, luminescence, 20 h | Potency, µM (titrated, usually from 53.6 µM), for the others: top-dose activity, negative = inhibition, most hits filed as inhibitors | 310,000 tested, 3.5% active | AID 2546, 2010;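 further: Gal4-VP16 expression switched on by copper sulfate through the metallothionein promoter; potency means the concentration at half of the fitted maximal effect; nearly all actives have a fitted effect of over 50% in size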
# * marks the source's active call; other numbers are inactive results; ? = inconclusive; nt = no result shown; [ ] = remark or other dose. An excerpt weighted towards active compounds, which were near 8% of everything screened. Unless noted, the call rests on the fitted dose curve; in most records, active means well fitted curve in the direction sought with a large enough effect; inconclusive means small, poorly fitted or top-dose-only effect, or another doubt; inactive means no such curve, though single readings can be large; an effect the other way counts as inactive or inconclusive. On the % scale 0 is the no-effect control and ±100 the full control effect.
SMILES,RORgamma inh,TSHR antagonist,FBPA coupling cs,ELG1 repair inh,VP16 counter
COCCNC(=S)N/N=C(\C)c1ccc2cc(OC)ccc2c1,1µM*,-13.2,-0.5,?,1µM*
CCc1ccc(CNC(=O)C2CCCN(c3nnc(C)c4c(C)n(-c5ccccc5)nc34)C2)cc1 (stereo unspecified),?,-1.2,nt,20.6µM*,?
NC(=O)N/N=C/c1cn(-c2ccccc2)nc1-c1ccccc1,-17.5%,-8.8,-1.5,?,?
S=c1[nH]nc(-c2ccccc2)c2ccccc12,7.08µM*,-16.6,-1.0,-2.2%,11.2µM*
CCCCOC(=O)c1ccc(NC(=S)NC(=O)c2c(Br)c(C)nn2C)cc1,15.8µM*,34.5,-2.2,-17.9%,12.6µM*
CCOc1ccccc1O[C@@H](c1ccccc1)[C@@H]1CNCCO1,7.3%,nt,-8.0,nt,4.9%
C/C(=N\NC(=O)c1ccccc1NC(=O)c1ccc(Cl)cc1)c1ccncc1,0.562µM*,-8.2,-2.2,?,0.891µM*
COc1cc(C#Cc2c(-c3cncn3C)n(C)c3ccc(Br)cc23)cc(OC)c1,nt,-15.4,nt,9.2µM*,nt
O=C(NC(=S)Nc1nc2c(s1)CCCC2)c1ccc(C(=O)c2ccccc2)cc1,?,-7.5,-5.0,?,?
COc1cc(OC)cc(-c2c(C#Cc3ccsc3)c3cc(-c4ccc5c(c4)OCO5)ccc3n2C)c1,nt,-15.8,nt,?,nt
Cc1cccc(NC(=O)CN2C(=O)N/C(=C/c3ccc(C)o3)C2=O)c1,?,11.9,-2.1,?,17.8µM*
CCOC(=O)c1csc(NC(=O)CCSc2ccccc2)n1,28.2%,0.3,2.5,?,-5.3%
Cc1ccc(CNC(=O)C2CC(=O)N(C3CCCC3)C2)cc1 (stereo unspecified),nt,-1.5,nt,13.8%,nt
COc1ccc(NC(=O)c2ccc3c(=O)n(CC4CCCO4)c(=S)[nH]c3c2)c(OC)c1 (stereo unspecified),?,-4.4,1.6,-23.0%,-2.2%
COc1cccc(NC(=O)c2cc3cccc(OC)c3o/c2=N\O)c1,-36.6%,-14.7,4.7,?,-27.6%
N#CC1(NC(=O)CN2C(=O)c3ccccc3C2=O)CCCCC1,nt,30.4,nt,22.2%,nt
CCOc1ccc(-n2c(C)c(C(=O)O)c3cc(OC)ccc32)cc1,-24.7%,-34.3,-0.9,?,-7.5%
O=C(CCc1nnc2ccc(N3CCC4(CC3)OCCO4)nn12)NCc1ccccc1Cl,9.2%,22.2,-3.4,?,-2.5%
C/C=C/C=C/C(=O)Nc1nccs1,10µM*,-13.7,-3.8,?,5.62µM*
CC(C)(C)c1ccccc1NC(=S)NC1CCCC1,4.47µM*,-9.5,0.0,-4.2%,3.55µM*
CCOC(=O)c1cc2c(nc1NC(=S)NCc1ccccc1)CCCC2,6.31µM*,8.2,-0.5,?,3.55µM*
COc1ccc(OC)c(Nc2nc(N)c([N+](=O)[O-])c(NCc3ccccc3)n2)c1,-14.8%,1.7,1.3,?,7.8%
Fc1cc(F)c2nc(Nc3nc4cc5c(cc4s3)OCO5)sc2c1,15.8µM*,-14.7,-3.3,?,?
Cc1cnc(CNc2ccnc(-c3cccc(NS(C)(=O)=O)c3)n2)cn1,1.4%,nt,-2.0,nt,-9.6%
Cc1ccc(NC(=O)CSc2nnc(-c3n[nH]c4ccccc34)n2-c2ccccc2)c(C)c1,?,20.9,-0.1,23.1µM*,-10.4%
SMILES,RORgamma inh,TSHR antagonist,FBPA coupling cs,ELG1 repair inh,VP16 counter
COc1ccc(C2CC(=O)Oc3c(C(CCN4CCCC(C)C4)c4cc(OC)c(OC)c(OC)c4)c(OC)cc(OC)c32)cc1 (stereo unspecified),7.3%,nt,0.9,nt,-19.4%
CC1CC(C)(C)NC(=S)N1CC(=O)N(C)Cc1ccccc1 (stereo unspecified),17.8µM*,-5.7,-1.1,8.7%,-20.4%
Cn1cccc1/C=N/n1c(-c2ccc(C(C)(C)C)cc2)n[nH]c1=S,2.24µM*,14.2,nt,?,?
C=CCNC(=S)N/N=C/c1ccc(C(F)(F)F)cc1,0.708µM*,-17.0,-2.5,4.61µM*,2.82µM*
CC[C@H](NC(=O)[C@H](CCC(=O)O)NC(=O)[C@H](CCC(=O)O)NC(=O)[C@H](CC(=O)O[S+](=O)([O-])c1cccc2c(NCCN)cccc12)NC(=O)[C@H](CCC(=O)O)NC(=O)[C@H](CC(=O)O)NC(C)=O)C(=O)ON[C@@H](C)C(=O)N[C@@H](CO)C(=O)N[C@@H](CCCCNC(=O)c1ccc(N=Nc2ccc(N(C)C)cc2)cc1)C(N)=O,-10.7%,nt,-0.5,nt,9.4%
COc1ccccc1OCC(=O)NCCS(=O)(=O)N1CCN(c2ccc(F)cc2)CC1,13.7%,4.8,2.7,-7.5%,15.7%
CCOc1ccc(CCN2C(=O)c3ccc(C(=O)O)cc3C2=O)cc1OCC,-20.1%,-2.8,6.9,-0.9%,-11.0%
CC(C)c1ccc(O)c(NC(=S)NC(=O)CCc2ccccc2)c1,12.6µM*,-1.3,-1.0,?,-29.9%
c1ccc(-c2noc(-c3ccno3)n2)nc1,23.1%,2.3,2.4,?,-1.3%
CCCCc1cc2c(cn1)=C(OC(=O)C1CCCC1)C(C)(OC(=O)CC)C(=O)C=2 (stereo unspecified),nt,nt,-4.4,nt,nt
O=C1S/C(=C/c2ccc(N3CCOCC3)o2)C(=O)N1Cc1c(F)cccc1Cl,-0.6%,-16.7,-15.9,?,8.4%
Cc1cccc(-n2cc(CNCCc3nc(C)cc(C)n3)c(-c3cccc(F)c3)n2)c1,-34.7%,-48.7,0.1,23.1µM*,-13.4%
CCOC(=O)c1[nH]c2ccc(OC)cc2c1NC(=S)N1CCN(c2cccc(C)c2C)CC1,4.47µM*,18.6,-3.0,13µM*,?
Cc1ccccc1CSCC(=O)Nc1ccccc1Br,8.3%,-26.1,-0.4,1.2%,-5.3%
O=C(N[C@@H]1c2ccccc2CC[C@@H]1OCc1ccccc1)c1ccc(-c2ccccc2)cc1,nt,-8.8,nt,2.4%,nt
Cc1cc(Br)cnc1NC(=S)Nc1ccc(F)cc1F,6.31µM*,-6.2,-0.7,2.6%,?
COc1ccc(NC(=O)N2CCC3(CC2)CCN(C(=O)c2cccc(F)c2)CC3)cc1,3.2%,nt,-2.7,nt,-8.7%
Cc1ccccc1Nc1ccc([N+](=O)[O-])cn1,-1.6%,-8.0,2.5,?,10.3%
Cc1cc(C)c2c(NC(=S)NC(=O)c3ccccc3)nn(C)c2n1,1.41µM*,-8.5,1.5,-17.6%,5.01µM*
Cc1oc2ccc(OCc3ccc(Br)cc3)cc2c1C(=O)O,28.6%,25.0,-14.1,?,-12.4%
Cc1ccc(S(=O)(=O)Nc2ccc(O)c(Sc3ncn[nH]3)c2)cc1,-1.9%,-2.6,-9.8,-7.8%,5.7%
CCOC(=O)CNC(=O)CSc1nnc(NC(=O)c2ccc(C)cc2)s1,5.62µM*,-3.0,-1.2,?,6.31µM*
CCn1nc(C(=O)Nc2cccc(S(=O)(=O)N3CCCC3)c2)c2ccccc2c1=O,nt,-15.1,nt,?,nt
COc1ccccc1C(=O)COC(=O)CCNS(=O)(=O)c1ccc(C)c(C)c1,nt,3.7,nt,2.4%,nt
